Source: the supplement of paper PMC6555819

Assays:
Assay in all cases: PBM binding z-score (relative to random genomic background probes); higher = stronger binding; sequences stand for … in GC…GCGATTGACAGCGTAGAATGAAGG
[1] = test system: FXR:RXRa (NR concentration 270 nM, RXRa partner concentration 90 nM)
How it was run: (§1)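 For binding z-scores, the reference was random background probes on custom Agilent 4×180K protein-binding microarrays. These arrays were incubated 1 h with ligand-free nuclear receptor dimers in PBS pH 7.4, 2% milk, 0.02% Triton X-100, 1 mM DTT, 0.2 mg/mL BSA and 0.4 mg/ml salmon testes DNA. Fluorescence was scanned after antibody detection of each partner (one per run) and regression-normalized.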

[2] = test system: LXRa:RXRa (NR concentration 270 nM, RXRa partner concentration 90 nM)
How it was run: as §1

[3] = test system: LXRa homodimer (NR concentration 270 nM)
How it was run: as §1

[4] = test system: LXRb:RXRa (NR concentration 270 nM, RXRa partner concentration 90 nM)
How it was run: as §1

[5] = test system: LXRb homodimer (NR concentration 270 nM)
How it was run: as §1

[6] = test system: PPARa:RXRa (NR concentration 270 nM, RXRa partner concentration 90 nM)
How it was run: as §1

[7] = test system: PPARg:RXRa (NR concentration 180 nM, RXRa partner concentration 90 nM)
How it was run: as §1

[8] = test system: PPARg:RXRa 270nM:90nM, anti-RXR (NR concentration 270 nM, RXRa partner concentration 90 nM)
How it was run: as §1

[9] = test system: PPARg:RXRa 30nM:10nM, anti-RXR (NR concentration 30 nM, RXRa partner concentration 10 nM)
How it was run: as §1

[10] = test system: PPARg:RXRa 90nM:30nM, anti-RXR (NR concentration 90 nM, RXRa partner concentration 30 nM)
How it was run: as §1

[11] = test system: PPARg:RXRa DBDmut IVT, anti-RXR (DBD mutation: RXRa K156A/R161A, NR concentration 270 nM, RXRa partner concentration 90 nM)
How it was run: as §1

[12] = test system: PPARg:RXRa IVT, anti-PPARg (NR concentration 270 nM, RXRa partner concentration 90 nM)
How it was run: as §1

[13] = test system: PPARg DBDmut:RXRa IVT, anti-PPARg (DBD mutation: PPARg1 K132A/R137A, NR concentration 270 nM, RXRa partner concentration 90 nM)
How it was run: as §1

[14] = test system: PPARg DBDmut IVT, anti-PPARg (DBD mutation: PPARg1 K132A/R137A, NR concentration 270 nM)
How it was run: as §1

[15] = test system: PPARg homodimer (NR concentration 180 nM)
How it was run: as §1

[16] = test system: PXR:RXRa (NR concentration 270 nM, RXRa partner concentration 90 nM)
How it was run: as §1

[17] = test system: PXR homodimer (NR concentration 270 nM)
How it was run: as §1

[18] = test system: RARa:RXR (NR concentration 270 nM, RXRa partner concentration 90 nM)
How it was run: as §1

[19] = test system: RARa homodimer (NR concentration 270 nM)
How it was run: as §1

[20] = test system: RARb:RXRa (NR concentration 270 nM, RXRa partner concentration 90 nM)
How it was run: as §1

Sequence	PBM binding z-score [1]	PBM binding z-score [2]	PBM binding z-score [3]	PBM binding z-score [4]	PBM binding z-score [5]	PBM binding z-score [6]	PBM binding z-score [7]	PBM binding z-score [8]	PBM binding z-score [9]	PBM binding z-score [10]	PBM binding z-score [11]	PBM binding z-score [12]	PBM binding z-score [13]	PBM binding z-score [14]	PBM binding z-score [15]	PBM binding z-score [16]	PBM binding z-score [17]	PBM binding z-score [18]	PBM binding z-score [19]	PBM binding z-score [20]
ACAGACAGGTGATAAAGGTAACTCAGGCTATCAT	-0.11	-0.0181	-0.44	0.128	-0.23	0.763	1.15	1.47	0.377	1.35	-0.135	0.46	-0.885	-0.537	0.207	-0.0528	0.0239	0.267	-0.124	0.423
CCTACTGGGCCATCAGGTCGTTGATATCAACGTT	-0.00658	-0.372	-0.231	-0.0218	-0.541	0.992	1.22	2.22	0.274	1.41	4.23	4.12	-0.38	-0.752	0.382	0.0795	-0.323	0.272	-0.616	0.569
ATCTCTAGGTAACCAAGTTCAGTGATTGCCGAAC	0.358	0.717	0.794	0.577	0.713	1	0.254	0.803	0.204	0.579	3.9	2.88	1.17	1.33	0.823	1.96	2.46	0.708	0.307	1.18
GCTCGCAGGCCATTTGGGTCACTCAATGACGGGC	0.079	0.0243	-0.668	0.0952	-1.06	1.29	0.381	0.415	-0.625	-0.441	1.09	1.56	-1.82	-1.26	0.213	0.621	0.71	0.492	-0.566	1.72
ATAGAAAGGTCGTGAGGTGAGTATACAGAAAGGC	4.9	3.76	0.49	3.4	0.703	4.86	4.33	4.37	2.46	3.57	0.952	2.43	1.91	1.19	2	3.19	0.712	4.26	1.11	3.97
CGTGAAAGTTCAAGGTAACGTAACAGAAAGCAGC	5.94	5.62	2.82	3.12	0.85	4.54	3.2	4.01	1.51	3.03	0.31	1.59	1.08	0.978	2.81	4.03	2.44	3.46	0.962	4.93
GCTTACGGGCCAAAGGTTATAGCATGAATAGAAT	1.52	1.75	-0.0531	2.24	-0.287	4.59	8.48	7.11	6.58	7.83	1.06	3.69	-0.252	0.373	0.626	2.27	0.0168	3.13	0.0801	1.81
TCGAGCAGGTTAGGGGCATTCAGAATGGCGTCGA	0.0413	0.102	-0.285	0.523	-0.591	0.89	-0.117	0.183	0.0683	0.228	0.212	-0.145	-1.03	-1.48	0.0489	0.241	-0.0165	0.385	-0.605	1.11
CAAATTAGGTCACCGGAAGGTCAAAGTCCGCATG	6.61	6.31	5.39	5.47	1.82	6.44	9.14	7.56	5.87	7.39	8.26	8.72	5.54	4.55	7.17	6.18	1.78	7.5	2.54	5.54
CCTACTGGGACATCAGGTCATTGATATCAACGTT	1.42	1.88	2.8	2.06	0.52	2.67	2.46	3.36	1.61	3.06	4.19	4.32	0.344	0.76	1.84	1.82	1.56	2.04	0.755	1.99
ATACCAAGGTGATCGTGAGGGCGTTGATACTAAC	0.788	0.233	-0.00704	0.447	-0.219	0.489	0.369	-0.183	-0.112	-0.238	0.642	0.871	0.129	1.25	0.383	1.29	0.775	0.85	0.505	0.796
TCGAGTAGGTTAGTCGGGGCATTCTGCCAACATA	-0.351	-0.585	-0.552	0.145	-0.607	0.377	-0.424	0.587	0.946	0.676	2.38	1.64	-0.758	-0.515	-0.211	-0.103	-0.171	-0.0333	-0.547	0.287
CGTCCAAGGTCATAGGACGTCAGTGAAGACAGAT	7.14	5.2	0.696	3.88	0.284	5.43	4.73	5.14	1.6	3.51	2.61	3.41	0.547	0.692	1.99	4.09	1.1	4.61	1.29	4.77
CGTCCAAGGTCAATGCTAGGTCAGTGATAGCATT	6.64	5.38	2.71	4.07	0.685	5.03	4.12	4.4	1.74	3.05	3.49	4.23	0.259	0.244	6.16	5.12	2	6.2	2.14	5.21
CTCGAAAGGTCGGTTGAGGCGAGTATACGGATAA	1.49	1.17	-0.238	0.925	-0.22	2.11	0.256	0.752	-0.191	0.269	-0.316	0.197	0.246	-0.285	0.331	1.17	-0.214	2	-0.443	2.66
ATATGTAGGTTAAGGGTCAATCAGGTTGGTTCGC	4.97	4.62	1.8	4.47	1.35	6.65	11.6	9.7	10.1	10.8	7.74	7.77	1.78	2.49	4.11	5.32	1.21	5.74	2.21	3.64
TCTAGCAGGCCAGAGGGTCTCTCAAGAGGTACGG	-1.4	-0.676	-0.763	-0.66	-1.71	-0.298	0.13	0.975	1.38	1.06	0.543	-0.453	-1.92	-1.94	-0.634	-0.569	-1.12	-0.436	-0.894	-0.239
ATAGGTAGGTTACATCCGGGTCATTCAGGCTATG	2.31	4.03	1.3	2.53	0.566	3.17	2.36	2.74	0.814	1.92	3.73	3.91	0.843	0.221	1.99	3.53	3.04	3.51	1.15	2.39
AGAATGAGGGTATTAAGATCAGGGAATTGCGGTC	0.048	0.136	-0.107	-0.105	0.211	0.659	0.403	0.28	0.322	0.102	1.71	0.923	0.443	0.824	0.506	0.0196	0.451	0.253	0.44	0.4
ACTATTAGTTGAGACGAGGGCAACGGATAGGTTG	0.259	0.127	-0.147	0.0625	0.209	0.0596	0.652	-0.1	-0.0194	-0.207	-0.0332	0.424	0.418	0.955	0.155	1.32	0.265	1.26	0.262	0.843
ATCTCTGGGTAACAAGTTCAGTGAAAGAGAGGAC	0.503	0.668	0.353	0.819	0.98	1.7	1.62	1.83	0.953	1.5	2.93	2.94	0.76	0.979	1.27	1.87	1.92	0.922	1.24	1.75
ACTATTAGTTTACTTAGGGCAACCGATACGACGC	0.0954	0.173	0.422	0.0496	0.375	0.0302	0.985	0.261	0.394	0.541	0.826	0.924	0.857	1.39	0.166	0.669	1.14	0.64	0.904	1.04
CCTAGTTGGTCAGGAGGTCATACACCGGATATGA	3.81	3.61	2.79	3.13	0.702	3.89	2.72	3.82	1.58	2.89	1.25	3.03	0.324	0.888	3.21	3.99	1.57	4.19	1.23	3.33
GGCACGAGGGCAAGTTGATAGCAGAGTTTGATGG	0.802	0.399	-0.191	0.444	-0.697	1.23	0.838	0.927	-0.291	0.52	2.14	1.32	-0.405	-1.03	0.282	1.01	0.171	0.665	-0.327	2.59
TGTCGAAGTTCAAAGGTAACGTAAGTATCCACAC	4.25	4.02	1.18	3.18	0.108	4.72	4.47	5.23	2.95	4.34	-0.721	2.09	0.265	0.298	1.53	4.12	1.65	4.17	0.485	3.61
ATCGAAAGGTCGTAGGTGAGTATACCCACCCGAA	5.3	4.31	0.335	3.11	0.812	5.14	4.11	4.56	1.68	3.46	-0.212	2.34	1.08	0.645	1.97	3.12	0.577	4.04	0.489	3.76
